{"source": "PubChem BioAssay AID651747", "about": "(Johns Hopkins Ion Channel Center, 2012)", "note": "Among all 2,400 compounds or so, about 950 (40%) were called active. This is one part of a sample in which actives are shown more often than they occur.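 The calls were made as follows: active = thallium flux ratio, averaged over three wells, more than 5 SD below the buffer control mean; inactive = the rest.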"}
{"assay": "thallium flux inhibition in non-induced cells, primary screen, counter-screen for KCNK3 inhibitor project, cell-based, non-induced KCNK3 line, FluxOR thallium, triplicate (AID 651747);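 also: host cells are CHO cells without KCNK3 induction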;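 as to thallium flux ratio (lower = more inhibition): ratio is peak minus trough fluorescence over baseline then normalized to buffer controls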", "details": "non-induced KCNK3 parental cells, at 10 µM; stronger effect = lower value"}
{"smiles": "CCOC(=O)C1SC2(C(F)(F)C(F)F)CC1(O)c1c(c(OC)c3occc3c1OC)O2", "note": "(stereo not drawn)", "thallium flux ratio (lower = more inhibition)": "0.16 (active)"}
{"smiles": "CCCCCCN=C(CC)c1c(O)n(CCCC)c(=O)[nH]c1=O", "thallium flux ratio (lower = more inhibition)": "0.126 (active)"}
{"smiles": "COc1ccccc1C1=NCc2nnc(CSC)n2-c2ccc(Cl)cc21", "thallium flux ratio (lower = more inhibition)": "inactive"}
